Source: PubChem BioAssay
Sampled rows, rich in hits. Any-hit rate of the full collection: about 22%.
Pf growth 96h: P. falciparum growth inhibition at 96 hour, primary screen for plastid delayed-death inhibitors; AID 504834; Potency, µM (series often up to 28.7 µM), for inactives: top-dose activity change, negative = inhibition, most hits filed as inhibitors; P. falciparum luciferase reporter growth, 96 h; 6.9% of 320,000 active; note: potency is the fitted concentration of half-maximal effect; % is set by controls: 0 for no effect and ±100 for the full control effect
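Luminescence readout: decreased luciferase signal marks inhibited growth of reporter-expressing P. falciparum in infected red cells (2% hematocrit, 0.05% parasitemia final), exposed to compound two generations (96 h, 37 C, 5% CO2).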
Pf growth 48h: inhibits P. falciparum growth in the first generation, 48 h | P. falciparum luciferase growth in erythrocytes, 48 h | Potency, µM (top dose mostly 28.7 µM), without a hit: at the top dose activity change, negative = inhibition, usual class: inhibitors | 5.9% of 310,000 active | AID 504832; note: potency is the fitted concentration of half-maximal effect; % is set by controls: 0 for no effect and ±100 for the full control effect
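Firefly luciferase activity from engineered P. falciparum reports growth; inhibitors lower the luminescent signal. Cultures contained 2% hematocrit erythrocytes at 0.1% final parasitemia.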
Cycloheximide cs: counter-screen hit for Shiga toxin inhibitors, cycloheximide | max response, % | cell reporter, cycloheximide protein synthesis inhibition counterscreen | AID 2314 | 12% of 300,000 active; in the data active = max response mostly above about 13%, no sharp cut-off; inactive = mostly below about 14%; note: read at 38.3 µM for the half of the compounds with a filed dose; 0% is about no effect
LmPK inh: inhibitors of Leishmania mexicana pyruvate kinase; 0.37% of 290,000 active; Potency, µM (doses to about 57.5 µM), for inactives: at the top dose activity change, negative = inhibition, most hits filed as inhibitors; Q27686; purified LmPK, Kinase-Glo ATP luminescence, 1 h; note: potency is the fitted concentration of half-maximal effect; % is set by controls: 0 for no effect and ±100 for the full control effect
Target sequence (Q27686 whole entry, looked up): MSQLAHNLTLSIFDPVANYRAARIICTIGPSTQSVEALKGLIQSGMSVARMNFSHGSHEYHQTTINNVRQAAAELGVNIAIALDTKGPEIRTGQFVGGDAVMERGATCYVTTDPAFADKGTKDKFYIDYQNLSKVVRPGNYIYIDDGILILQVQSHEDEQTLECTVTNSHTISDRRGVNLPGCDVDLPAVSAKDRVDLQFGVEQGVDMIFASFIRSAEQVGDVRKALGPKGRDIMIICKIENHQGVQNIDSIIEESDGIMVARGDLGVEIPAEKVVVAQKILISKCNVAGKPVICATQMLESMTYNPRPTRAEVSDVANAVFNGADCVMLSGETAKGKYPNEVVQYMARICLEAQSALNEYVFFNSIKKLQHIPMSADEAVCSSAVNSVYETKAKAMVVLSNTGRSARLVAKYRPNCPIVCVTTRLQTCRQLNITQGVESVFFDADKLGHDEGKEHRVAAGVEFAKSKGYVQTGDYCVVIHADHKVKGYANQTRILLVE
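Screened at intermediate enzyme activity to detect both inhibitors and activators: LmPK at 0.1 nM, with a 0.5 nM enzyme column as activation reference. PEP 0.5 mM, ADP 0.1 mM; ATP detected by luminescence after 1 h.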
Shiga toxin inh: inhibitors of Shiga toxin in Vero cells; 9.2% of 290,000 active; Vero cells, Shiga toxin protein synthesis inhibition reporter; inhibition, % at 38.7 µM; AID 2315; in the data active = inhibition mostly above about 28%, no sharp cut-off; inactive = mostly below about 43%; note: 0% is about no effect
Numbers without * were called inactive; [ ] = remark or other dose. Unless noted, calls come from the whole dose curve; as a rule, active = well fitted inhibition curve with a large enough effect; inconclusive = small, poorly fitted or top-dose-only effect, or another doubt; inactive = no such curve, though single readings can be large or run the other way.

What do the screens show for `Cc1cccc(C)c1OCc1cc(C(=O)N2CCN3CCCC3C2)no1` (centres undefined)?
Pf growth 96h: 34%; Pf growth 48h: -2%; Cycloheximide cs: 19*; LmPK inh: -7%; Shiga toxin inh: 44*

What do the screens show for `Cc1cc(C)n(-c2nnc(C)n2NS(=O)(=O)c2ccc(F)cc2)n1`?
Pf growth 96h: inconclusive; Pf growth 48h: 29%; Cycloheximide cs: 12; LmPK inh: -5%; Shiga toxin inh: -22

Results for CC1CCN(S(=O)(=O)c2ccc(S(=O)(=O)NCC3COCCO3)cc2)CC1 (centres undefined) ?
Pf growth 48h: -3%; Cycloheximide cs: -8; LmPK inh: 1%; Shiga toxin inh: -5

How did COc1ccc(OC)c(NC(=O)Nc2cc(C(=O)O)ccc2C)c1 do in these assays?
Pf growth 96h: 0%; Pf growth 48h: 60%; Cycloheximide cs: 10; LmPK inh: 4%; Shiga toxin inh: -2

How did COc1cccc(/C=C2\SC(=O)N(CC(=O)NC3C=CS(=O)(=O)C3)C2=O)c1 (centres undefined) do in these assays?
Pf growth 96h: 12µM*; Pf growth 48h: inconclusive; Cycloheximide cs: 11; LmPK inh: 2%; Shiga toxin inh: 8

What do the screens show for `O=C(CN1CCOCC1)Nc1cccc(Br)c1`?
Pf growth 96h: 16%; Pf growth 48h: -20%; Cycloheximide cs: -1; LmPK inh: 4%; Shiga toxin inh: -12

How did COc1ccc(-c2cn3cc(C)ccc3n2)cc1F do in these assays?
Pf growth 96h: inconclusive; Pf growth 48h: 62%; Cycloheximide cs: 16*; LmPK inh: -27%; Shiga toxin inh: 15

What do the screens show for `Nc1ccc(-c2nc(-c3ccccc3)nc3ccccc23)cc1`?
Pf growth 96h: -15%; Pf growth 48h: 19%; Cycloheximide cs: -2; LmPK inh: 1%; Shiga toxin inh: 2

Results for O[Si](CCCN1CCCCC1)(c1ccc(F)cc1)C1CCCCC1 (centres undefined) ?
Pf growth 96h: 0.1µM*; Pf growth 48h: 0.093µM*

Results for Cc1cccc(NC(=O)c2cnn(-c3ccccc3)c2C)c1C ?
Pf growth 96h: 16%; Pf growth 48h: 29%; Cycloheximide cs: 27*; LmPK inh: -5%; Shiga toxin inh: 41*

What do the screens show for `COc1cccc(-c2nc(CS(=O)(=O)CC(=O)NC3CCCCCC3)c(C)o2)c1`?
Pf growth 96h: 8%; Pf growth 48h: -10%; Cycloheximide cs: 1; LmPK inh: 7%; Shiga toxin inh: 1

How did O=C(NCCc1ccccc1)c1coc(=O)c(Br)c1 do in these assays?
Pf growth 96h: 17%; Pf growth 48h: -20%; Cycloheximide cs: 14*; LmPK inh: 3%; Shiga toxin inh: 26

How did Cc1cc(/C=C(\C#N)C(=O)Nc2ccccc2)c(C)n1-c1ccc(C(=O)O)cc1 do in these assays?
Pf growth 96h: inconclusive; Pf growth 48h: -8%; Cycloheximide cs: 1; LmPK inh: 5%; Shiga toxin inh: 11

What do the screens show for `C=CCN(Cc1ccc(OC)c(OC)c1)C(=O)c1cc2cc(F)ccc2[nH]1`?
Pf growth 96h: inconclusive; Pf growth 48h: inconclusive; Cycloheximide cs: -1; LmPK inh: 4%; Shiga toxin inh: 36

What do the screens show for `O=c1c(Br)c(N2CCCCC2)cnn1-c1ccccc1`?
Pf growth 96h: 30%; Pf growth 48h: 199%; Cycloheximide cs: 21*; LmPK inh: -2%; Shiga toxin inh: 116*

What do the screens show for `Cc1nc(-c2ccccc2)c(-c2ccncc2)o1`?
Cycloheximide cs: -2; Shiga toxin inh: -10

How did O=C(NNc1nc2ccccc2s1)C1CC1 do in these assays?
Pf growth 96h: 34%; Pf growth 48h: 38%; Cycloheximide cs: 15; LmPK inh: 0%; Shiga toxin inh: 28

How did Cc1ccc(S(=O)(=O)N2CCCCC2C(=O)O)s1 (centres undefined) do in these assays?
Pf growth 96h: 53%; Pf growth 48h: inconclusive; Cycloheximide cs: -1; LmPK inh: 2%; Shiga toxin inh: 15

Results for Cc1ccc(C)c(N2CCN(C(=O)c3cc4ccccc4oc3=O)CC2)c1 ?
Pf growth 96h: 9.3µM*; Cycloheximide cs: -2; LmPK inh: 10%; Shiga toxin inh: -5

Results for O=C(Nc1cccc(-c2nc3ccccc3o2)c1)c1cc([N+](=O)[O-])ccc1N1CCOCC1 ?
Cycloheximide cs: 1; Shiga toxin inh: 11
